Reference: article PMC4336329 (PLoS ONE, 2015)
Hit rate of the full screen: of about 310,000 compounds, about 14,000 (4.5%) showed an effect of 50% or more. The effect is printed as a negative number. What follows is part of a selection rich in strong results, with near analogues and random picks from the rest.
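Note: peak tail current of the secondary pulse compared with the same well before compound.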

The molecules below were run against human ether-à-go-go-related gene (hERG) potassium channel (human, UniProt Q12809) (assay: primary screen, population patch clamp on CHO cells stably expressing hERG; higher = less effect of the substance).
Sequence of human ether-à-go-go-related gene (hERG) potassium channel (Q12809 whole entry, looked up): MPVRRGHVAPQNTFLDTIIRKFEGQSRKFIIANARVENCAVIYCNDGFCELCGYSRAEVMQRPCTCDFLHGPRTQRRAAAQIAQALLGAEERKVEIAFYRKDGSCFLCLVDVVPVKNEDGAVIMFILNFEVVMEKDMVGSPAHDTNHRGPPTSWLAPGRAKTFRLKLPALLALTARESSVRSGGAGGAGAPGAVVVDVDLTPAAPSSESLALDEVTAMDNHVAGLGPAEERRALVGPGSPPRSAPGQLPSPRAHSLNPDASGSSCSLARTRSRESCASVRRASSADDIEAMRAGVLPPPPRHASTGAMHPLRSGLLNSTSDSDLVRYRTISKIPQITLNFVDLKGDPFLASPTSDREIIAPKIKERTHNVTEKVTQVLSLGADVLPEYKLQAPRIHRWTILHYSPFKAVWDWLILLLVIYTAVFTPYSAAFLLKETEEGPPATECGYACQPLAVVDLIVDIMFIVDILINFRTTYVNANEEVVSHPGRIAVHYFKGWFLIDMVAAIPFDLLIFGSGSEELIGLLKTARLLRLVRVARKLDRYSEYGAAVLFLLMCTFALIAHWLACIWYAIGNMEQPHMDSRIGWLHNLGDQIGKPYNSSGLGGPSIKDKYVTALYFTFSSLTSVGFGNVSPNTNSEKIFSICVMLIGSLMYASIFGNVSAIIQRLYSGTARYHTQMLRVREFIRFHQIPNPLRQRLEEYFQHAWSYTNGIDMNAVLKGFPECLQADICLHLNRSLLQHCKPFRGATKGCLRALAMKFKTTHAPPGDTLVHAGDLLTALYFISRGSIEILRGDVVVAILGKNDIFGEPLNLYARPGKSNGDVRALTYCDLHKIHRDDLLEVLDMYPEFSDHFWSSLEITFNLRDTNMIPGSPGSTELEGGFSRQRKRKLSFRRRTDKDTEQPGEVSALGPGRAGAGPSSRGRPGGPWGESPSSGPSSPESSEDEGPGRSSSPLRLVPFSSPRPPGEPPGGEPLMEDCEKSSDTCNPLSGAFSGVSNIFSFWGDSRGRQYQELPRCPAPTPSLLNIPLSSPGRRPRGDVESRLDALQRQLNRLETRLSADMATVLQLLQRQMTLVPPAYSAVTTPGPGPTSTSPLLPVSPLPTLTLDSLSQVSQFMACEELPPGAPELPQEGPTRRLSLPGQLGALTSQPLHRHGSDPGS
For `Cc1ccc(NC(=O)c2ccc(Cl)c(N3C(=O)C=CC3=O)c2)cc1`, the “hERG current change (%, negative = inhibition) at 10uM” value was -0.826%.
For `COc1ccccc1N1CCN(C(=O)c2ccc(-c3ccc(Cl)cc3)o2)CC1`, the “hERG current change (%, negative = inhibition) at 10uM” value was -7.22%.
For `COc1cc(SC)ccc1C(=O)N1CCN(Cc2ccccc2)CC1`, the “hERG current change (%, negative = inhibition) at 10uM” value was -62.7%.
For `CN(Cc1ccccc1)C(=O)c1ccc(NC(=O)C2=CSCCO2)cc1`, the “hERG current change (%, negative = inhibition) at 10uM” value was -0.926%.
For `Cc1cccn2c(=O)c3cc(C(=O)NCc4ccco4)c(=N)n(C4CCCCC4)c3nc12`, the “hERG current change (%, negative = inhibition) at 10uM” value was -77.4%.
In the case of `C=CCn1c(SCC(=O)N2CCCC2)nc2c([nH]c3ccccc32)c1=O`, the “hERG current change (%, negative = inhibition) at 10uM” value is reported as -29.6%.
In the case of `CCN1CCCC1CNC(=O)c1ccc2c(c1)N(Cc1cccc(Cl)c1)C(=O)c1ccccc1S2(=O)=O` (stereo not drawn), the “hERG current change (%, negative = inhibition) at 10uM” value is reported as -39.7%.
With `c1ccc(-c2[nH]ncc2-c2nc3ccccc3[nH]2)cc1` the “hERG current change (%, negative = inhibition) at 10uM” value was -11%.
In the case of `N/C(=N\OC(=O)N1CCOCC1)c1ccc(Br)cc1`, the “hERG current change (%, negative = inhibition) at 10uM” value is reported as 17.6%.
In the case of `O=C1CCC(C(=O)N2CCCC(C(=O)c3ccc4ccccc4c3)C2)=NN1` (stereo not drawn), the “hERG current change (%, negative = inhibition) at 10uM” value is reported as -8.31%.
For `Cc1ccccc1C(=O)NC1CCN(Cc2nnnn2C(C)(C)C)CC1`, the “hERG current change (%, negative = inhibition) at 10uM” value was 17.7%.
For `Cc1ccc(/C(N)=N/OC(=O)C(C)c2ccc([N+](=O)[O-])cc2)cc1` (stereo not drawn), the “hERG current change (%, negative = inhibition) at 10uM” value was -4.62%.
With `CCn1c(SCC(=O)Nc2ccc(OC)cc2)nc2nc3c(cc2c1=O)CCCC3` the “hERG current change (%, negative = inhibition) at 10uM” value was -62.6%.
In the case of `COc1ccc(-c2cn(CCO)c(-c3ccc(Cl)nc3)n2)cc1`, the “hERG current change (%, negative = inhibition) at 10uM” value is reported as -9.71%.
In the case of `COc1ccc(S(=O)(=O)N2CCN(C(=O)c3c(C)nn(-c4ccccc4)c3Cl)CC2)cc1`, the “hERG current change (%, negative = inhibition) at 10uM” value is reported as -19.4%.
With `O=C1c2cccc3c([N+](=O)[O-])ccc(c23)C(=O)N1c1ccccn1` the “hERG current change (%, negative = inhibition) at 10uM” value was 7.95%.
With `Cc1ccc(Cl)c(NC(=S)N(CCCN2CCOCC2)Cc2ccco2)c1` the “hERG current change (%, negative = inhibition) at 10uM” value was -35.3%.
In the case of `CC(C)N1CCC(N2CCN(Cc3cc(F)ccc3-n3cccn3)CC2CCO)CC1` (stereo not drawn), the “hERG current change (%, negative = inhibition) at 10uM” value is reported as -8.1%.
In the case of `Cc1nc2ccccc2c2oc(C(=O)NCCCN3CCCC(C)C3)cc12` (stereo not drawn), the “hERG current change (%, negative = inhibition) at 10uM” value is reported as -19%.
For `CCOC(=O)C(C)/C(C)=N/NC(N)=S` (stereo not drawn), the “hERG current change (%, negative = inhibition) at 10uM” value was 14.4%.
For `COc1ccc(CCNC(=O)c2cnc3ccccn3c2=O)cc1`, the “hERG current change (%, negative = inhibition) at 10uM” value was -22.3%.
For `Cc1ccc(S(=O)(=O)CCC(=O)OC(C)C(=O)NC2CCCCC2C)cc1` (stereo not drawn), the “hERG current change (%, negative = inhibition) at 10uM” value was -1.21%.
For `COc1ccc(OCCCC(=O)OCC(=O)c2ccc3c(c2)NC(=O)CO3)cc1`, the “hERG current change (%, negative = inhibition) at 10uM” value was 15.7%.
For `O=C(N/N=C/c1ccccn1)c1cc(Br)ccc1O`, the “hERG current change (%, negative = inhibition) at 10uM” value was -54.9%.
In the case of `CCC(=O)NNC(=S)NC(=O)c1ccc(C)cc1`, the “hERG current change (%, negative = inhibition) at 10uM” value is reported as 22.4%.
With `COc1cc2nc(SCc3ccc(F)cc3)n(Cc3cccs3)c(=N)c2cc1OC` the “hERG current change (%, negative = inhibition) at 10uM” value was 0.564%.
With `COc1ccc(OC)c2sc(N(CCCN(C)C)C(=O)c3ccc(S(=O)(=O)N4CCc5ccccc5C4)cc3)nc12.Cl` the “hERG current change (%, negative = inhibition) at 10uM” value was -8.54%.
With `CCCc1cc(=O)oc2cc(C)cc(OCc3nn[nH]n3)c12` the “hERG current change (%, negative = inhibition) at 10uM” value was 13%.
For `Cc1cc(=O)[nH]c(/N=C(\N)Nc2ccc(SC(F)F)cc2)n1`, the “hERG current change (%, negative = inhibition) at 10uM” value was -15.8%.
In the case of `Cc1c(C=O)c2ccccc2n1CC(=O)NCc1ccc2c(c1)OCO2`, the “hERG current change (%, negative = inhibition) at 10uM” value is reported as 21.8%.
With `Cc1ccc(C)c(C(=O)NC(C)c2ccc(-n3ccnc3)cc2)c1` (stereo not drawn) the “hERG current change (%, negative = inhibition) at 10uM” value was -62.4%.
With `Cl.O=C(NCCCn1ccnc1)c1ccc(N2CCCCCC2)c([N+](=O)[O-])c1` the “hERG current change (%, negative = inhibition) at 10uM” value was -64%.
For `CCc1ccc(-c2ccc(SCc3ccccn3)nn2)cc1`, the “hERG current change (%, negative = inhibition) at 10uM” value was 3.91%.
In the case of `CCOC(=O)c1ccccc1NC(=O)c1ccc(NS(C)(=O)=O)cc1`, the “hERG current change (%, negative = inhibition) at 10uM” value is reported as -54.7%.
In the case of `O=C(Nc1ccc(Cl)cc1)N(C1=NCCC1)c1ccc(OC(F)F)cc1`, the “hERG current change (%, negative = inhibition) at 10uM” value is reported as -8.02%.
For `CCCN1C=CC(=CC=C(C#N)C#N)C=C1`, the “hERG current change (%, negative = inhibition) at 10uM” value was -3.42%.
`CCc1cc(=O)[nH]c(SCCCF)n1` was tested, and the “hERG current change (%, negative = inhibition) at 10uM” value was -50.2%.
For `Br.COc1cccc(C(=O)Cn2c(=N)n(C)c3ccccc32)c1`, the “hERG current change (%, negative = inhibition) at 10uM” value was -27.2%.
`COC(=O)c1ccc(NC(=O)c2ccc3nsnc3c2)cc1` was tested, and the “hERG current change (%, negative = inhibition) at 10uM” value was 4.15%.
`COc1cc(=O)[nH]c(SCc2c(F)c(F)c(F)c(F)c2F)n1` was tested, and the “hERG current change (%, negative = inhibition) at 10uM” value was 0.443%.
With `O=C(CCC(=O)c1cccs1)OCC(=O)N1CCN(C(=O)c2ccco2)CC1` the “hERG current change (%, negative = inhibition) at 10uM” value was -2.34%.
In the case of `Cc1nn(C)c(C(=O)NNC(=S)NCc2ccco2)c1Cl`, the “hERG current change (%, negative = inhibition) at 10uM” value is reported as 7.69%.
In the case of `CC(=O)NC(Cc1ccc(F)c(F)c1)C(=O)NC1CCN(c2c(Cc3ccccc3)c(C)nc3ncnn23)CC1` (stereo not drawn), the “hERG current change (%, negative = inhibition) at 10uM” value is reported as -58.7%.
For `CCn1c2ccccc2c2cc(CN3CCN(S(=O)(=O)CC)CC3)ccc21.O=C(O)C(=O)O`, the “hERG current change (%, negative = inhibition) at 10uM” value was -13.4%.
With `O=C(NCCN1CCN(C(=O)c2cccs2)CC1)c1cccs1` the “hERG current change (%, negative = inhibition) at 10uM” value was -35.8%.
`CC(CCc1ccccc1)NC(C)C(O)c1ccc(O)cc1.Cl` (stereo not drawn) was tested, and the “hERG current change (%, negative = inhibition) at 10uM” value was -65.3%.
`Cc1ccc(N2CC(C(=O)NCCc3ccc(S(N)(=O)=O)cc3)CC2=O)cc1` (stereo not drawn) was tested, and the “hERG current change (%, negative = inhibition) at 10uM” value was 22.5%.
In the case of `COC(=O)c1ccccc1NC(=O)c1ccc(Cn2cc(Cl)cn2)o1`, the “hERG current change (%, negative = inhibition) at 10uM” value is reported as 4.21%.
For `CCc1ccc(Nc2nnc(SCc3cc(=O)n4ccsc4n3)s2)cc1`, the “hERG current change (%, negative = inhibition) at 10uM” value was -11.5%.
With `COc1cc(C(=O)NCc2ccco2)c(Br)c(OC)c1OC` the “hERG current change (%, negative = inhibition) at 10uM” value was -4.22%.
`Cc1ccc2sc(N(CCN(C)C)C(=O)c3ccc4ccccc4c3)nc2c1C.Cl` was tested, and the “hERG current change (%, negative = inhibition) at 10uM” value was 18.7%.
